Assay results published in PubChem BioAssay.
Calls of active or inactive are those of the source. Unless noted, no rule for the calls is given here.

Assays:
[1] = resazurin metabolic signal in HepG2 cells – cell-based, resazurin fluorescence, 24 h, PK04 Diversity Set, profiling panel (AID 1172); conditions: HepG2 viability, higher = more signal
[2] = budding yeast growth changes without added modifier – OD600, strain BY4716, 24 h, basal condition, primary screen (AID 1173); conditions: S. cerevisiae BY4716 growth, OD600, 24 h; higher = more signal, called active from +8 up or from −8 down
[3] = viability profiling in MM1S myeloma cells – cell-based, resazurin fluorescence, basal, 24 h, PK04 Diversity Set, profiling panel (AID 1174); conditions: higher = more signal, called active from +8 up or from −8 down;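 also: MM1S multiple myeloma cell line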
[4] = target: Dihydroorotate dehydrogenase (quinone), mitochondrial (Plasmodium falciparum (isolate 3D7)) (UniProt Q08210); assay: inhibition of P. falciparum DHODH – biochemical, C-terminal His tag, absorbance 600 nm, primary screen (AID 1175); conditions: PfDHODH enzyme, DCIP absorbance 600 nm; higher = more signal, called active from +8 up or from −8 down;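 also: recombinant parasite enzyme with a five histidine tag at its C terminus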
[5] = inhibition of PAO1 biofilm formation – strain PAO1, LB-PBS medium, absorbance 600 nm, primary screen (AID 1176); conditions: P. aeruginosa PAO1 growth/biofilm, A600, 12 h; higher = more signal
[6] = growth modulation of vineyard yeast isolate – strain RM11-1a, OD600, basal, 24 h, primary screen (AID 1177);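 also: cultures grown under basal conditions with no added stressor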; conditions: S. cerevisiae RM11-1a growth, OD600, 24 h; higher = more signal, called active from +8 up or from −8 down
[7] = growth of efflux-deficient E. coli DRC39 – strain DRC39, OD650, 24 h, E. coli filamentation inducers, primary screen (AID 1178);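 also: growth measured as culture turbidity by optical density at 650 nm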; conditions: E. coli DRC39 acrAB, higher = more signal, called active from +8 up or from −8 down
[8] = growth of efflux-deficient E. coli DRC39 – strain DRC39, OD650, 48 h, E. coli filamentation inducers, primary screen (AID 1179);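 also: screen aims at cell division blockers that make cells filament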; conditions: E. coli DRC39 delta-acrAB growth, higher = more signal, called active from +8 up or from −8 down
[9] = viability profiling in RPMI8226 myeloma cells – cell-based, resazurin fluorescence, basal, 24 h, PK04 Diversity Set, profiling panel (AID 1180); conditions: higher = more signal;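 also: RPMI8826 multiple myeloma cell line at 5000 cells per well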
[10] = target: E3 ubiquitin-protein ligase XIAP (Homo sapiens) (UniProt P98170); assay: small molecules binding XIAP protein – biophysical, small-molecule microarray, fluorescence 635 nm, primary screen (AID 1181); conditions: higher = more signal;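 also: score merges 667 nm emission and signal to noise over triplicate slides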
[11] = system: XIP peptide (Xip251-270) binding; assay: XIP fragment 251-270 binding compounds – biochemical, small-molecule microarray, fluorescence 635/667 nm, 0.1 µg/mL protein, primary screen (AID 1182); conditions: fluorescent protein binding, 635 nm, higher = more signal, called active from +8 up or from −8 down
XIP peptide (Xip251-270) = assay: compounds binding XIP fragment 251-270 – biochemical, small-molecule microarray, fluorescence 635/667 nm, 0.5 µg/mL protein, primary screen (AID 1183); conditions: fluorescence 635 nm, higher = more signal
[12] = blood-stage malaria parasite viability loss – strain 3D7, DAPI fluorescence, 100 nL, primary screen (AID 1184);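 also: parasites grown inside human red blood cells in medium with human serum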; conditions: P. falciparum 3D7 growth, 3 d, higher = more signal
[13] = target: Homeobox protein Hox-A13 (Mus musculus) (UniProt Q62424); assay: disruptors of Hoxa13 oligonucleotide interaction – biochemical, fluorescence polarization, labeled oligonucleotide, primary screen (AID 1185); conditions: Hoxa13:DNA binding, 15 min, higher = more signal, called active from +8 up or from −8 down
[14] = blockers of DNA damage checkpoint Chk1 activation – imaging, HeLa, hydroxyurea, phospho-Chk1 antibody, percent positive cells, primary screen (AID 1186); conditions: hydroxyurea-induced phospho-Chk1 immunofluorescence imaging, higher = more signal
[15] = blockers of DNA damage checkpoint Chk1 activation – imaging, HeLa, hydroxyurea, phospho-Chk1 nuclear intensity, primary screen (AID 1187); conditions: hydroxyurea-induced phospho-Chk1 immunofluorescence imaging, higher = more signal

Sequence of E3 ubiquitin-protein ligase XIAP (Homo sapiens) (P98170 whole entry, looked up, the tested form may be a part): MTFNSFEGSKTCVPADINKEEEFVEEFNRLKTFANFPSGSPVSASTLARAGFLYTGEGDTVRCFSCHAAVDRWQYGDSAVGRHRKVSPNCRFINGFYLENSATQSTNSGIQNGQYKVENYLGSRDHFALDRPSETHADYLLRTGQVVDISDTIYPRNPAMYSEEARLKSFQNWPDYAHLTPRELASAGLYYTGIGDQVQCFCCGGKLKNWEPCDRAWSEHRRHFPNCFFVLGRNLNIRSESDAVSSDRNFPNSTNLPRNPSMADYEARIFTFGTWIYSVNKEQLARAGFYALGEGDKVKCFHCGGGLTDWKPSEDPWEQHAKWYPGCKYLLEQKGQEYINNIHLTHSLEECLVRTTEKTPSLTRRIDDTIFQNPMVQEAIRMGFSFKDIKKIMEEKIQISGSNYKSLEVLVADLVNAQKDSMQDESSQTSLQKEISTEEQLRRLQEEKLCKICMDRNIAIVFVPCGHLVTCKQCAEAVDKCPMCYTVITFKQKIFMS
Sequence of Homeobox protein Hox-A13 (Mus musculus) (Q62424 whole entry, looked up): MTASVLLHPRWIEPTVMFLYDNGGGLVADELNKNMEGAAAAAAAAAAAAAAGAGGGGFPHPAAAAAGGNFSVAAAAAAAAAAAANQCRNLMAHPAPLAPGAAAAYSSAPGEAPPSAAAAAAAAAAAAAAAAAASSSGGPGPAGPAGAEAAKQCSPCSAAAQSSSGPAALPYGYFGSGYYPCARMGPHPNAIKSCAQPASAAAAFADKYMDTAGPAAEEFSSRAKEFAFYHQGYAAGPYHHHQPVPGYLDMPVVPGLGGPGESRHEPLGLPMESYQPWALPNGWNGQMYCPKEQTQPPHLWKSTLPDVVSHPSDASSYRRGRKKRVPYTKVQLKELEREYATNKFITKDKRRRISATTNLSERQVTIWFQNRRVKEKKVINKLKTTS
Sequence of Dihydroorotate dehydrogenase (quinone), mitochondrial (Plasmodium falciparum (isolate 3D7)) (Q08210 whole entry, looked up): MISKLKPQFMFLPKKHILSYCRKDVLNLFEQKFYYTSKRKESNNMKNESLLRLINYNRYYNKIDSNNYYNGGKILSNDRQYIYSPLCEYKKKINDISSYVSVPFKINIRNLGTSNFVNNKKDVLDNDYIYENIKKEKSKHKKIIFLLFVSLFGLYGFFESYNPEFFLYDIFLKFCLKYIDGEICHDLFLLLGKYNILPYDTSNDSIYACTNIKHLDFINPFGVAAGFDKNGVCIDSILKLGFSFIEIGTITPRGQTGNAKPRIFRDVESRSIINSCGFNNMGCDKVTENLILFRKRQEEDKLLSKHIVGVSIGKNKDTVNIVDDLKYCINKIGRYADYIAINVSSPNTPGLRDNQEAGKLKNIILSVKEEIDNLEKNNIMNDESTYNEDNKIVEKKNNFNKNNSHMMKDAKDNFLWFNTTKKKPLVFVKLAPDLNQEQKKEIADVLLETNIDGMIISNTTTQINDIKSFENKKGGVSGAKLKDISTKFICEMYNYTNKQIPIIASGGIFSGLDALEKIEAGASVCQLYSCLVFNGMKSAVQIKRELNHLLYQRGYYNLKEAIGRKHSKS

| SMILES | z-score [1] | z-score [2] | z-score [3] | composite z-score [4] | z-score [5] | z-score [6] | z-score [7] | z-score [8] | z-score [9] | composite z-score [10] | composite z-score [11] | composite z-score (XIP peptide (Xip251-270)) | z-score [12] | z-score [13] | z-score [14] | z-score [15] |
| --- | --- | --- | --- | --- | --- | --- | --- | --- | --- | --- | --- | --- | --- | --- | --- | --- |
| COC(=O)[C@@]1(Cc2ccc(OC)cc2)[C@H]2c3cc(C(=O)N4CCCC4)n(Cc4ccc(C)o4)c3C[C@H]2CN1C(=O)c1ccccc1 | -6.47 | -8.36 (active) | -9.97 (active) | -1.53 (inactive) | 0.411 (inactive) | -1.57 (inactive) | 0.0254 (inactive) | -0.726 (inactive) | -7.27 | 0.402 | 0.0373 (inactive) | 0.283 | -1.77 | -5.91 (inactive) | -0.683 (inactive) | -1.38 (inactive) |
| COC(=O)[C@H]1N=C(c2ccc(OCCCO)cc2)O[C@H]1c1ccccc1CN=[N+]=[N-] | 1.55 | -0.785 (inactive) | 0.236 (inactive) | 0.982 (inactive) | -0.043 (inactive) | 1.29 (inactive) | 0.535 (inactive) | -0.0456 (inactive) | 1.32 | 0.331 | 0.262 (inactive) | 0.62 | -1.79 | -1.53 (inactive) | 0.0721 (inactive) | 0.328 (inactive) |
| O=C1O[C@@H](c2ccccc2)[C@@H](c2ccccc2)N2[C@@H](c3ccc(O)cc3)[C@]3(C(=O)Nc4ccc(C#CC5(O)CCCCCC5)cc43)[C@@H](C(=O)N3CCN(c4ncccn4)CC3)[C@H]12 | 1.63 | -0.271 (inactive) | 0.0176 (inactive) | -1.08 (inactive) | -0.641 (inactive) | 0.642 (inactive) | 0.614 (inactive) | 0.11 (inactive) | 1.1 | -0.127 | 0.328 (inactive) | 0.559 | -2.02 | -1.72 (inactive) | -0.206 (inactive) | -0.624 (inactive) |
| C=C[C@@H](O)[C@H]1CC(c2ccccc2)=NO1 | 0.0502 | -2.38 (inactive) | 0.325 (inactive) | -0.344 (inactive) | -0.496 (inactive) | -0.2 (inactive) | -0.105 (inactive) | 0.194 (inactive) | 1.08 | -0.0473 | 0.465 (inactive) | -0.299 | 0.99 | -0.345 (inactive) | -0.386 (inactive) | -0.573 (inactive) |
| COc1ccccc1CN1C(=O)c2ccccc2[C@@]2(Cc3ccccc3N(C3CC3)C2=O)[C@@H]1c1ccc(CO)cc1 | 0.409 | 0.162 (inactive) | -0.319 (inactive) | -6.76 (inactive) | -0.255 (inactive) | -0.522 (inactive) | -0.473 (inactive) | -0.694 (inactive) | -0.343 | -0.232 | -0.0699 (inactive) | 0.53 | 0.35 | -2.14 (inactive) | 0.315 (inactive) | 0.491 (inactive) |
| CN1C(=O)C2C=CC(C(O)c3ccc(F)cc3)N(N3CCCCC3)C2C1=O (centres undefined) | -1.49 | 1.62 (inactive) | -1.78 (inactive) | -0.555 (inactive) | 1.41 (inactive) | 1.42 (inactive) | -1.02 (inactive) | -0.837 (inactive) | -1.79 | -0.0727 | 0.612 (inactive) | -0.635 | -0.0184 | -7.46 (inactive) | 0.64 (inactive) | -0.206 (inactive) |
| Cc1ccc(S[C@]2(C(=O)O)CC(=O)N(Cc3ccccc3C(F)(F)F)[C@@H]2c2ccc(CO)cc2)cc1 | 0.44 | -0.0891 (inactive) | 0.478 (inactive) | 0.52 (inactive) | 0.127 (inactive) | 0.383 (inactive) | 0.232 (inactive) | 1.14 (inactive) | -0.285 | -0.313 | -0.161 (inactive) | -0.174 | 0.212 | -3.21 (inactive) | -0.511 (inactive) | -0.53 (inactive) |
| COCCOC(=O)N1C(=O)[C@@]2(c3cc(C#CC4(O)CCCCCC4)ccc31)[C@H](C(=O)N1CCN(c3ncccn3)CC1)[C@H]1C(=O)O[C@H](c3ccccc3)[C@H](c3ccccc3)N1[C@@H]2c1ccc(O)cc1 | -0.597 | 1.04 (inactive) | -0.0906 (inactive) | 0.59 (inactive) | 0.545 (inactive) | 2.1 (inactive) | -0.19 (inactive) | 0.37 (inactive) | 0.74 | -0.177 | 0.119 (inactive) | 0.723 | -0.849 | -0.575 (inactive) | 0.133 (inactive) | 0.559 (inactive) |
| CC(C)CCC[C@@H](C)[C@H]1CC[C@@]2(C)C3=C(CC[C@]12C)[C@@]1(C)CC[C@H](OC(=O)c2ccc(N)cc2)C(C)(C)C1CC3 (some centres undefined) | -0.322 | -0.863 (inactive) | 0.467 (inactive) | -2.03 (inactive) | 0.589 (inactive) | -2.11 (inactive) | 0.965 (inactive) | 1.16 (inactive) | 0.826 | 0.45 | 0.141 (inactive) | 0.132 | 0.0753 | -1.09 (inactive) | -0.516 (inactive) | -0.736 (inactive) |
